From the supplement of paper PMC10849652
About 7,900 targets were measured; listed, in parts, are those with a hit and a random draw of the rest. About 0.6% of all pairs of compound and target were hits. Unmarked numbers belong to inactive results.

The targets below were run with CC1=C(C2=C(C=C1)C(=O)C3=CC=CC=C3N2CCCN)C (assay: log2 fold change, soluble protein after heating vs DMSO (PISA); higher = thermal stabilisation; K562 cells, 10 uM, 30 min; active = over 0.2 and 3.5 SD of the protein, either way, in both replicates (recomputed)).
Outline: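 Soluble protein was defined as the supernatant after 21,000xg for 90 min. It came from K562 cells at 2×10^6 cells/mL given 10 μM compound for 30 min, heated in aliquots for 3 min across 48°C-58°C, pooled, and extracted in PBS with 0.5% NP-40 at 4°C, and was quantified by TMTpro 16plex LC-MS/MS with equalised channel sums. Thermal stability against control samples, from duplicates, is reported as log2 fold change.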

Chain of UniProt Q9Y2I8 (Q9Y2I8 whole entry, looked up): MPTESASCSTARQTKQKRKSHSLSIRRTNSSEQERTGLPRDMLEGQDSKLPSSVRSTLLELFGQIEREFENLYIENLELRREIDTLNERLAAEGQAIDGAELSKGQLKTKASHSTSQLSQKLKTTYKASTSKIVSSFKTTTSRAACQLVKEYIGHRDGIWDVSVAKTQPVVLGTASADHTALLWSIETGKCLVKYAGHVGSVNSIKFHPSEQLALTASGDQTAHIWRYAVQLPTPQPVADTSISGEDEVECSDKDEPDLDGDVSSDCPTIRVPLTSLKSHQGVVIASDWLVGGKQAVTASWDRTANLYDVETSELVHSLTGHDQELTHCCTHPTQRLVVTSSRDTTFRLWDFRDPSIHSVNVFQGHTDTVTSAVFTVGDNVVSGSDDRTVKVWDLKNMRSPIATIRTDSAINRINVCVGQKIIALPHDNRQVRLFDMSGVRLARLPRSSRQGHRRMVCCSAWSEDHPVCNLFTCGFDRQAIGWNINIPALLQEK
Chain of UniProt Q9Y4E8 (Q9Y4E8 whole entry, looked up): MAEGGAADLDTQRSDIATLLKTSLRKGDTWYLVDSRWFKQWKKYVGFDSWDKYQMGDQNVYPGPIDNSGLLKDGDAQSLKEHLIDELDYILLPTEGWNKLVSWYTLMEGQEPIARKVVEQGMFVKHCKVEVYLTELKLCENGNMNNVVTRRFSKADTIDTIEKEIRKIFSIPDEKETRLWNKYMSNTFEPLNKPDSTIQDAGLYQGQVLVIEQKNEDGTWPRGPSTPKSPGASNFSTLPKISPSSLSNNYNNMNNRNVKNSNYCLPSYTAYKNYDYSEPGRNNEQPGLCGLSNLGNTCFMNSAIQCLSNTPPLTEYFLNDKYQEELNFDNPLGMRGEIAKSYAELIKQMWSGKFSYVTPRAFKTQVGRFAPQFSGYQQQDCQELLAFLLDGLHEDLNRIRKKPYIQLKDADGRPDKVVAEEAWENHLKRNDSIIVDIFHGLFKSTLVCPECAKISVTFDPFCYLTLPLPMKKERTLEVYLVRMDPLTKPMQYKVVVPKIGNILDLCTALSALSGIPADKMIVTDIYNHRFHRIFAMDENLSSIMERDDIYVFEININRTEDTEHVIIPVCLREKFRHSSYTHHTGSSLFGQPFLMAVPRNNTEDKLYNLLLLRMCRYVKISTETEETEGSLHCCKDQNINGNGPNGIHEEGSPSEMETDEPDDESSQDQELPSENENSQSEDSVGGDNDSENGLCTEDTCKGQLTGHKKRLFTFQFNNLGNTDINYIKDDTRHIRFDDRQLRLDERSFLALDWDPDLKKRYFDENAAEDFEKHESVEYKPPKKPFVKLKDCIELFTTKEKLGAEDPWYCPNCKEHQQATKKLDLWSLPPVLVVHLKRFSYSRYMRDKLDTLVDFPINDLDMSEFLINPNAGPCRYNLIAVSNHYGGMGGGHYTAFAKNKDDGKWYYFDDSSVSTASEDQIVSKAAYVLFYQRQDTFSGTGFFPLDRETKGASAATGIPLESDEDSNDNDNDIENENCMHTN
Chain of UniProt Q8IWA0 (Q8IWA0 whole entry, looked up): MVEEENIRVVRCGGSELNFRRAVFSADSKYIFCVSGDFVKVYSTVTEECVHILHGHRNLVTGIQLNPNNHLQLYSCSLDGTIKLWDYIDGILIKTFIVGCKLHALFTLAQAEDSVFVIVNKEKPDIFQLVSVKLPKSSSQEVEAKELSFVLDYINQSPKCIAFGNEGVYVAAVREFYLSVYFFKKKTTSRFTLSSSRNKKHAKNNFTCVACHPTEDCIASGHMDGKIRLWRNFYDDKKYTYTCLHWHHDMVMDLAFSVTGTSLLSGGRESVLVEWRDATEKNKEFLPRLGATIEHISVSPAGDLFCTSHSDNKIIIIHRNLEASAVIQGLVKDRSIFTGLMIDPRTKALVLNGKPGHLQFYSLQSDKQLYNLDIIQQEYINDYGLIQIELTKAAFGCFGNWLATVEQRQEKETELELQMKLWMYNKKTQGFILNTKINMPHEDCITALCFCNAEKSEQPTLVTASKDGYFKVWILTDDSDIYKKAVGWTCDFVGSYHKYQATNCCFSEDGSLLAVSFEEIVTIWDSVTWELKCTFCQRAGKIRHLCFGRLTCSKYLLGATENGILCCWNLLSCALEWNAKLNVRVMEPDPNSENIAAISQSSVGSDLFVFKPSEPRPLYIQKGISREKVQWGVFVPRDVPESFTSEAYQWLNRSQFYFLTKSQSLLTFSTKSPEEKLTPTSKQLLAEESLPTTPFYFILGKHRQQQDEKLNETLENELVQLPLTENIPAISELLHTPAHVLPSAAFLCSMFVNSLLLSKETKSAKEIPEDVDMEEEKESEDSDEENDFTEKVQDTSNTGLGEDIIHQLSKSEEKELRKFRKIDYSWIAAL
Chain of UniProt Q92890 (Q92890 whole entry, looked up): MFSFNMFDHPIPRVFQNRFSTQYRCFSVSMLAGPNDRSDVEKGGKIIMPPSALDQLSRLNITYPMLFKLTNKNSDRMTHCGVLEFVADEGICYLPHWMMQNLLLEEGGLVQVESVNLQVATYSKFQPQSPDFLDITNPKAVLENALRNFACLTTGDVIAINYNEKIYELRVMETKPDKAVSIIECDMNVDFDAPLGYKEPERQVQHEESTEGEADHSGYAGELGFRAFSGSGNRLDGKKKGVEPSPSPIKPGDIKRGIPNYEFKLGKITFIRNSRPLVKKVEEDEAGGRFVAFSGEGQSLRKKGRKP
Chain of UniProt Q9NQZ2 (Q9NQZ2 whole entry, looked up): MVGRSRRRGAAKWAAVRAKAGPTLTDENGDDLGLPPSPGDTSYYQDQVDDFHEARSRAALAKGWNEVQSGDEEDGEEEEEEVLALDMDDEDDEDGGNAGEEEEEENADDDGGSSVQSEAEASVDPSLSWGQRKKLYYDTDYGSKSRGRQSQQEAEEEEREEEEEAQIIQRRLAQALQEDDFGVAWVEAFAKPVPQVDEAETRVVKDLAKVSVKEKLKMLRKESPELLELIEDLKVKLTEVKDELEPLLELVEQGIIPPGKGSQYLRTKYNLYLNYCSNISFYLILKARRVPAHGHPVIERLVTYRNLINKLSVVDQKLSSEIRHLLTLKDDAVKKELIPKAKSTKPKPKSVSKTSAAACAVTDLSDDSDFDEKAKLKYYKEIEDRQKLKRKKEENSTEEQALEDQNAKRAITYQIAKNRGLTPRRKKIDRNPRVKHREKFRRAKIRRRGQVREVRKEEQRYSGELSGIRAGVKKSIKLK
Chain of UniProt Q9Y5Z9 (Q9Y5Z9 whole entry, looked up): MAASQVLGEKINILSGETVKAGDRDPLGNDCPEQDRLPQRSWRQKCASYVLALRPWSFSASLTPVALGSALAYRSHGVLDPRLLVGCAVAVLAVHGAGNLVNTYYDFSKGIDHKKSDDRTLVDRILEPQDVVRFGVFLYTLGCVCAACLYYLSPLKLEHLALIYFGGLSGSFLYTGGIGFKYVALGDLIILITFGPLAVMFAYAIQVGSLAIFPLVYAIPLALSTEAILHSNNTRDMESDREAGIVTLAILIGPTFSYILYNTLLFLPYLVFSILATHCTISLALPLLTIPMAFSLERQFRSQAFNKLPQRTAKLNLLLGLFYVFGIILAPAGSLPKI
Chain of UniProt Q9NVA4 (Q9NVA4 whole entry, looked up): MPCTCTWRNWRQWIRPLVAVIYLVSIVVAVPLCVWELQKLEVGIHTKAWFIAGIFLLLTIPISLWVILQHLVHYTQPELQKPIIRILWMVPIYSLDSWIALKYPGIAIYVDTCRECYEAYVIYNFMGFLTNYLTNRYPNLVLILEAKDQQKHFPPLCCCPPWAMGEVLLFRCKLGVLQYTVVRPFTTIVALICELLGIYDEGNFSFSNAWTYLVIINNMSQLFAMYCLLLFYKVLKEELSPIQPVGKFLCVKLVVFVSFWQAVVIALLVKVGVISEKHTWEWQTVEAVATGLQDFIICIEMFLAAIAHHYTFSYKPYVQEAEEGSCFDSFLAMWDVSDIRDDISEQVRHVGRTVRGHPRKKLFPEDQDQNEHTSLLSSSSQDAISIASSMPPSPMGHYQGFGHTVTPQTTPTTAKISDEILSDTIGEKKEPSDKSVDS
Chain of UniProt Q9NX01 (Q9NX01 whole entry, looked up): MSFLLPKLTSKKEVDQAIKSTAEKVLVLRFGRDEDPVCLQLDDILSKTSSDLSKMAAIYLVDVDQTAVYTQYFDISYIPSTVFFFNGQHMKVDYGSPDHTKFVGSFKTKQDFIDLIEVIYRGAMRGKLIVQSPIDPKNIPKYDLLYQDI
Chain of UniProt Q9Y5K5 (Q9Y5K5 whole entry, looked up): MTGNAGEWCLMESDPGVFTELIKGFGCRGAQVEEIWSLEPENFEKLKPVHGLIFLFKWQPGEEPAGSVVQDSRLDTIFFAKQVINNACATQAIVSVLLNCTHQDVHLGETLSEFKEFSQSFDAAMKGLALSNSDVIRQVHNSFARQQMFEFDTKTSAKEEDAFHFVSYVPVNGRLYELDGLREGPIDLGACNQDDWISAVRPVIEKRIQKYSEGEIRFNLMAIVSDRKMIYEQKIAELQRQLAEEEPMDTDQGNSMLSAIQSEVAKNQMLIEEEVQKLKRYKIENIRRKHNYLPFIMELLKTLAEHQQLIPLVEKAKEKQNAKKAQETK
Chain of UniProt Q99757 (Q99757 whole entry, looked up): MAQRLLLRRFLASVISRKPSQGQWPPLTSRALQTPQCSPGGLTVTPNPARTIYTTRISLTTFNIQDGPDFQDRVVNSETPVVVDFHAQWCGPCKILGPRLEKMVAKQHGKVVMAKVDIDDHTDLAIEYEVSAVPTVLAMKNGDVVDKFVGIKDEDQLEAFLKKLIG
Chain of UniProt Q96DX7 (Q96DX7 whole entry, looked up): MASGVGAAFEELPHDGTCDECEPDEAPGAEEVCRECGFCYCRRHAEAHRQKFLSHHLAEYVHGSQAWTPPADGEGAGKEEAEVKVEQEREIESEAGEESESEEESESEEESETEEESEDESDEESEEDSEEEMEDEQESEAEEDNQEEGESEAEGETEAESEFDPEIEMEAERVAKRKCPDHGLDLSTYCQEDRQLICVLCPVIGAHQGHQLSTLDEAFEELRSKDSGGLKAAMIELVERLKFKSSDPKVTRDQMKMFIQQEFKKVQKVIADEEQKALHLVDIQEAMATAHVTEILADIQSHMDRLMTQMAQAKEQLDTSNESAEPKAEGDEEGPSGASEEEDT

Row | Target | log2 fold change
1 | UXT isoform 2 (UniProt Q9UBK9) | 0.194
2 | TMEM128 (UniProt Q5BJH2) | 0
3 | VWA3B isoform 6 (UniProt Q502W6) | 0.089
4 | TMEM164 (UniProt Q5U3C3) | 0.066
5 | TXN2 (UniProt Q99757) | 0.041
6 | WDR37 isoform 2 (UniProt Q9Y2I8) | 0.144
7 | UBA52 (UniProt P62987) | -0.532
8 | U2AF1L5 (UniProt P0DN76) | -0.067
9 | TRIM44 (UniProt Q96DX7) | -0.327 (active)
10 | USP15 (UniProt Q9Y4E8) | -0.019
11 | UTP3 (UniProt Q9NQZ2) | -0.571
12 | WDR75 (UniProt Q8IWA0) | 0.402
13 | UFD1 isoform 1 (UniProt Q92890) | 0
14 | TXNL4B (UniProt Q9NX01) | 0.067
15 | TMEM189-UBE2V1 (UniProt I3L0A0) | 0.037
16 | WARS1 (UniProt G3V277) | 0.087
17 | UNC119B (UniProt A6NIH7) | -0.047
18 | TSEN2 (UniProt Q8NCE0) | 0.027
19 | UCHL5 isoform 3 (UniProt Q9Y5K5) | 0.028
20 | TMEM184C (UniProt Q9NVA4) | -0.005
21 | TMEM106B (UniProt Q9NUM4) | -0.027
22 | UBIAD1 (UniProt Q9Y5Z9) | 0.047
